RmlCD inh mix: inhibitors of RmlC and RmlD coupled enzymes; actives 0.39% (n = 110,000); RmlC/RmlD coupled enzyme inhibition, 384-well mixture HTS; inhibition, % at 5.5 µM; in the data active = inhibition above about 30%, passing the limit was not always enough
HIV RNase H inh-1: inhibitors of HIV-1 reverse transcriptase RNase H | P04585 | RT-RNase H RNA/DNA duplex cleavage, fluorescence | inhibition, % at 10 µM | actives 1.9% (n = 65,000) | AID 565; in the data active = inhibition above about 50%
HIV RNase H inh-2: confirmation of HIV-1 reverse transcriptase RNase H inhibitors; shares compounds with HIV RNase H inh-1; Recombinant RT RNase H, fluorescent RNA/DNA duplex cleavage; inhibition, % at 10 µM; actives 39% (n = 1,000); AID 651; in the data active = inhibition above about 48%
A number is an active result. The entries come from a sample that favours hits as a whole.

Results for Cc1ccc(NCc2nnc(SC(C)C(=O)N/N=C/c3ccc(C)o3)n2-c2ccccc2)cc1 (configuration not stated) ?
RmlCD inh mix: inactive

Results for CCOC(=O)C1=C(N)OC2=C(C(=O)CC(C)(C)C2)C1c1ccco1 (configuration not stated) ?
RmlCD inh mix: inactive; HIV RNase H inh-1: inactive

How did CCC(C)C(NC(C)=O)C(=O)NC(=O)NC(c1ccccc1)c1ccccc1 (configuration not stated) do in these assays?
RmlCD inh mix: inactive

How did Cc1ccc(O)c(C(=O)c2cnc3c(c2)CN(CCC(C)C)C(=O)N3)c1 do in these assays?
RmlCD inh mix: inactive; HIV RNase H inh-1: 63; HIV RNase H inh-2: inconclusive

How did COc1ccc(C2c3c(oc4ccc(Cl)cc4c3=O)C(=O)N2Cc2ccco2)cc1OC (configuration not stated) do in these assays?
HIV RNase H inh-1: 94; HIV RNase H inh-2: 60

Results for O=C(NC1CCCC1)c1ccc2nc(-c3ccco3)c(-c3ccco3)nc2c1 ?
HIV RNase H inh-1: 83; HIV RNase H inh-2: inactive

What do the screens show for `COC(=O)Cc1c(C)c2ccc(OCc3nn[nH]n3)cc2oc1=O`?
RmlCD inh mix: inactive

What do the screens show for `COCCN(C(=O)c1cccc(OC)c1)c1nnc(-c2ccncc2)s1`?
RmlCD inh mix: inactive; HIV RNase H inh-1: inactive

How did CCCCCSc1nc2c(c(=O)[nH]c(=O)n2C)n1C(C)C do in these assays?
RmlCD inh mix: inactive; HIV RNase H inh-1: inactive

What do the screens show for `Cc1sc2nc(SCC(=O)N3CCOCC3)[nH]c(=O)c2c1C`?
RmlCD inh mix: inactive; HIV RNase H inh-1: inactive

Results for Cc1ccn2c(C(=O)N/N=C\c3ccccc3[N+](=O)[O-])c(C)nc2c1 ?
RmlCD inh mix: inactive

What do the screens show for `O=C(NCCN1CCOCC1)c1ccc2c(c1)N(Cc1ccccc1)CCS2`?
RmlCD inh mix: inactive; HIV RNase H inh-1: inactive

What do the screens show for `CCC1CCC/C1=N\NC(=O)c1cc(C)[nH]n1` (configuration not stated)?
RmlCD inh mix: inactive

What do the screens show for `O=C1CSC(=Nc2cc(Cl)ccc2Cl)N1`?
RmlCD inh mix: inactive; HIV RNase H inh-1: inactive

How did O=c1cc(CN2CCN(c3ccccc3)CC2)c2c(ccc3ccccc32)o1 do in these assays?
RmlCD inh mix: inactive; HIV RNase H inh-1: inactive

Results for Nc1c(C(=O)NC2CCCCC2)c2nc3ccccc3nc2n1/N=C/c1ccco1 ?
HIV RNase H inh-1: inactive

What do the screens show for `Cc1nn(C(=O)c2c([N+](=O)[O-])cnn2C)c(C)c1Cl`?
RmlCD inh mix: inactive

Results for CCN(CC)C(=O)CC(c1ccc(OC)cc1)c1c(OC)cc(OC)c2ccc(=O)oc12 (configuration not stated) ?
RmlCD inh mix: inactive

Results for COc1ccc2nc3oc(C(=O)N4CCN(c5cccc(Cl)c5)CC4)cc3cc2c1 ?
RmlCD inh mix: inactive; HIV RNase H inh-1: inactive

Results for CC(C)CNC(=O)c1c(N)n(/N=C/c2ccccn2)c2nc3ccccc3nc12 ?
RmlCD inh mix: inactive; HIV RNase H inh-1: 61; HIV RNase H inh-2: 63

Results for O=c1oc2c(CN3CCOCC3)c(O)c(Cl)cc2c2c1CCCC2 ?
RmlCD inh mix: inactive; HIV RNase H inh-1: inactive

What do the screens show for `COc1ccc(-c2ccc(SCC(=O)N3CCCC3)nn2)cc1OC`?
RmlCD inh mix: inactive; HIV RNase H inh-1: 90; HIV RNase H inh-2: inactive

How did COCCn1nnnc1C(c1ccc(O)c(OC)c1)N1CCc2ccccc2C1 (configuration not stated) do in these assays?
RmlCD inh mix: inactive; HIV RNase H inh-1: 61.2; HIV RNase H inh-2: inactive

What do the screens show for `CCCCCCn1c(SCC(=O)OC)nc2c1c(=O)[nH]c(=O)n2C`?
RmlCD inh mix: inactive; HIV RNase H inh-1: 93; HIV RNase H inh-2: 66

How did CC(/C=C/C=C/c1ccccc1)=N/NC(=O)CNc1ccc(C)cc1 do in these assays?
RmlCD inh mix: inactive

Results for Cc1ccc(N2C(=O)CC(Sc3nc4ccccc4o3)C2=O)cc1Cl (configuration not stated) ?
RmlCD inh mix: inactive

What do the screens show for `N=C1C(c2nc3ccccc3c(=O)[nH]2)=C(O)CN1CCO`?
RmlCD inh mix: inactive; HIV RNase H inh-1: inactive

How did C=CCn1c(Cc2c[nH]c3ccccc23)n[nH]c1=S do in these assays?
RmlCD inh mix: inactive; HIV RNase H inh-1: 54; HIV RNase H inh-2: inactive

What do the screens show for `CCOC(=O)N(c1ccccc1)P1(=S)OCCO1`?
RmlCD inh mix: inactive; HIV RNase H inh-1: 88; HIV RNase H inh-2: 57

Results for Cc1nc(SCC(=O)N2c3ccccc3Sc3ccccc32)n[nH]1 ?
RmlCD inh mix: inactive

What do the screens show for `CCN1C(=O)/C(=C2/Sc3ccc(OC)cc3N2C)SC1=Nc1cccc(O)c1`?
RmlCD inh mix: inactive; HIV RNase H inh-1: 51; HIV RNase H inh-2: inactive

What do the screens show for `CCC1CC2(C)NC(=O)c3c(sc4c3CC(C)(C)OC4)N2C1=O` (configuration not stated)?
HIV RNase H inh-1: 79; HIV RNase H inh-2: 60

Results for c1ccc2c(c1)nnn2Cc1nnc2sc(-c3ccncc3)nn12 ?
RmlCD inh mix: inactive; HIV RNase H inh-1: 75; HIV RNase H inh-2: 70

Results for COC(=O)CCCC1=CC2=C(c3ccccc3)C(=O)C(C)(OC(=O)C3CCCC3)C(=O)C2=CN1CCc1c[nH]c2ccccc12 (configuration not stated) ?
RmlCD inh mix: inactive

What do the screens show for `O=c1/c(=C/c2cccc3ccccc23)sc2ncnn12`?
RmlCD inh mix: inactive; HIV RNase H inh-1: 96; HIV RNase H inh-2: inactive

How did Cc1cc(C)c2c(N)c(S(=O)c3ccc(C(C)(C)C)cc3)sc2n1 (configuration not stated) do in these assays?
RmlCD inh mix: inactive

How did N#Cc1c(Cl)c(Cl)c2nnc(-c3ccc(Br)cc3)n2c1Cl do in these assays?
RmlCD inh mix: inactive

Results for CCO/C=C1/C(=O)N(CC)c2ccccc21 ?
HIV RNase H inh-1: inactive

How did C=CCn1c(=O)[nH]c2cc(C(=O)N3CCN(c4ccc(C(C)=O)cc4)CC3)ccc2c1=O do in these assays?
HIV RNase H inh-1: inactive

How did CCn1c(-c2ccc(C(C)(C)C)cc2)n[nH]c1=S do in these assays?
RmlCD inh mix: inactive; HIV RNase H inh-1: 64.5; HIV RNase H inh-2: inactive

How did O=C(NCCN1CCOCC1)N1c2ccccc2Sc2ccccc21 do in these assays?
RmlCD inh mix: inactive

How did Cc1ccc(NC(=O)CSc2nnc(Cn3c(=O)sc4ccccc43)n2C)cc1Cl do in these assays?
HIV RNase H inh-1: inactive

What do the screens show for `N#Cc1nc(-c2ccc(OCc3ccccc3)cc2)oc1N1CCC(C(N)=O)CC1`?
HIV RNase H inh-1: inactive

How did CCC1CCc2c(sc(NC(=O)c3ccco3)c2C(N)=O)C1 (configuration not stated) do in these assays?
RmlCD inh mix: inactive

How did COCCCn1c(N)c(C(=O)OCCOC)c2nc3ccccc3nc21 do in these assays?
RmlCD inh mix: inactive; HIV RNase H inh-1: inactive

Results for CCn1c(N)c(C(=O)NCC2CCCO2)sc1=S (configuration not stated) ?
RmlCD inh mix: inactive; HIV RNase H inh-1: inactive

Results for CC[C@H](C)/C=C/C1=CC2=C(Cl)C(=O)[C@@]3(C)OC(=O)C(C(=O)[C@H](C)[C@@H](C)O)=C3C2=CO1 ?
RmlCD inh mix: inactive

Results for c1ccc(-c2cnc(-c3cccnc3)o2)cc1 ?
RmlCD inh mix: inactive; HIV RNase H inh-1: inactive

Screening results as filed in PubChem.
